Source: PubChem BioAssay AID1159606 (Sanford-Burnham Center for Chemical Genomics, 2016)
Hit rate of the full screen: of about 360,000 compounds, about 7,300 (2%) were called active. The entries come from a sample that favours actives as a whole. Values without a mark were called inactive. Cut-off read from the data, not from the text of the source: active = inhibition above about 50%; inactive = the rest.

Assay: blockers of TWEAK-induced Fn14 reporter activity – luciferase reporter cells, uHTS, primary screen (AID 1159606)
Details: TWEAK-stimulated Fn14 reporter cells, luciferase luminescence, 8 h; at 10 µM; stronger effect = higher value
In the case of `O=C(CN1C(=O)CSC1=O)N1CCCC(Nc2ccc(F)cc2)C1` (stereo not drawn), the inhibition is reported as 89.2% (active). Compound `COC(=O)c1c(C)[nH]c(C(=O)/C=C/c2ccc(Cl)cc2)c1C` has an inhibition of -23.7%. `CCOC(=O)N1CCN(C(c2ccnc3ccccc23)c2nnnn2-c2c(C)cccc2C)CC1` (stereo not drawn) showed an inhibition of 8.32%. Work on `CC1CCCN(c2ccc(C(=O)NCCc3ccccc3)cn2)C1` (stereo not drawn) yielded an inhibition of 6.92%. Work on `COc1ccc(-c2c(C)cc3oc(=O)cc(-c4ccccc4)c3c2C)cc1OC` yielded an inhibition of -10.1%. In the case of `O=C1CSC(=S)N1c1ccc(O)cc1`, the inhibition is reported as 75.1% (active). `Cn1ccc(=Nc2ccc(NC(=O)c3ccc(N=c4ccn(C)c5ccc([N+](=O)[O-])cc45)cc3)cc2)cc1` gave an inhibition of 11.6%. With `COc1cc(C(=O)Nn2c(O)c(C3=c4ccccc4=NC3=O)sc2=S)ccc1O` the inhibition was 4.56%. For `CC(C)COC(=O)n1c(=O)oc2ccc(S(=O)(=O)N3CCCCC3)cc21`, the inhibition was 19.6%. For `COc1ccccc1NS(=O)(=O)c1ccc(C(=O)N2CCN(c3ccccc3O)CC2)cc1`, the inhibition was 9.79%. `Cc1cc(N/C=C\C(=O)c2ccc(Cl)c(Cl)c2)no1` gave an inhibition of -21%. For `Cc1ccccc1CC1(CO)CCCN(Cc2ccc3c(c2)OCCO3)C1` (stereo not drawn), the inhibition was 6.31%. For `Cc1cc(-c2n[nH]c(=S)n2/N=C/C(Br)=C/c2ccccc2)n[nH]1`, the inhibition was 95% (active). With `CC(=O)c1c(C)n(-c2ccc(C)cc2)c2ccc(O)cc12` the inhibition was 15.6%. For `CCCOc1ccc(C(=O)C(CCC(CNCC)C(=O)c2ccc(OCCC)cc2)CNCC)cc1` (stereo not drawn), the inhibition was 103% (active). With `CC(C)Oc1ccc(S(=O)(=O)N2CCOCC2)cc1NC(=O)C1CSC2(C)CCC(=O)N12` (stereo not drawn) the inhibition was -10.2%. Work on `Cc1ccc(-c2noc(CSc3nnc(-c4ccncc4)n3-c3ccc(F)cc3)n2)cc1` yielded an inhibition of 1%. `O=C(Cn1cnc2ccccc2c1=O)NCC1COc2ccccc2O1` (stereo not drawn) showed an inhibition of 9.26%. Work on `O=C(/C=C/[C@H]1O[C@@H](n2ccc(=O)[nH]c2=O)[C@H](O)[C@@H]1O)NCc1ccccn1` yielded an inhibition of 9.38%. `CC1CC(=S)Nc2ccccc2N1Cc1ccccc1` (stereo not drawn) showed an inhibition of 13.5%. In the case of `CN(Cc1cn(Cc2ccc(C(F)(F)F)cc2)nn1)C1CN(Cc2cn(Cc3ccc(C(F)(F)F)cc3)nn2)S(=O)(=O)C1` (stereo not drawn), the inhibition is reported as 33.8%. In the case of `COc1cc2nnn(-c3ccncc3)c2cc1OC`, the inhibition is reported as 1.57%. `CC(C)CCOc1ccc(C(=O)C[N+]2(C)CCOCC2)cc1` gave an inhibition of -7.15%. For `N#Cc1cccc(NC(=O)c2cc(C3CCCCN3C(=O)CCc3ccccc3)on2)c1` (stereo not drawn), the inhibition was 26.1%. In the case of `COc1ccc2oc(N)nc2c1`, the inhibition is reported as -11.6%. Work on `Clc1cccc(Cc2c(-c3cccc(Cl)c3)nc3ccc(Cl)cn23)c1` yielded an inhibition of -8.97%. With `CCC1CCCCN1C(=O)CSc1nc2c(c(=O)n1C)SC(C)C2` (stereo not drawn) the inhibition was 4.38%. Work on `CCOC(=O)c1c(NC(=S)NC(=O)/C=C/c2cccs2)sc(C)c1C` yielded an inhibition of 20.2%. In the case of `CN1CCN(C(=O)c2ccc(NC(=O)c3ccc(Br)o3)cc2)CC1`, the inhibition is reported as 2.47%. In the case of `Cc1ccc(-c2cc(=O)[nH]c(NCc3ccccc3)n2)cc1`, the inhibition is reported as 9.23%. `COc1ccc(CCNC(=O)c2ccccc2-c2ccccc2C(=O)O)cc1OC` showed an inhibition of 4.96%. In the case of `CC(NC(=O)CCCC1CCCCC1)c1ccc(S(N)(=O)=O)cc1` (stereo not drawn), the inhibition is reported as 11.9%. For `O=C(CSc1nnc(-c2cnccn2)n1Cc1ccco1)c1ccc(Cl)c(Cl)c1`, the inhibition was -5.31%. Compound `Cc1nn(-c2ccccc2)c(=O)c2noc(C)c12` has an inhibition of 2.03%. With `Cn1c(SCC(=O)Nc2ccc(Cl)cc2)nc(O)cc1=O` the inhibition was 80.5% (active). In the case of `Cc1ccc2c(Cl)c(C(=O)NCCCn3ccnc3)sc2c1`, the inhibition is reported as -11.3%. For `COc1ccc2c(c1)c(=Cc1ccc(N(C)C)cc1)c1cc(-c3ccccc3)[n+](C)n12`, the inhibition was 100% (active). With `C=CCN(C(=O)Nc1ccc2c(c1)nc(C)n2C)c1ccccc1` the inhibition was -7.06%. Compound `CS/C(=C\C(=O)c1ccco1)Nc1ccccc1Cl` has an inhibition of -3.35%. `O=C(Cc1ncc(C(F)(F)F)cc1Cl)Nc1cccc(Br)c1` showed an inhibition of 6.6%. Work on `CC1CN(C(=O)CN2C(=O)NC(C)(c3ccccc3)C2=O)CC(C)O1` (stereo not drawn) yielded an inhibition of 0.1%. With `COc1ccc(C(=NN)c2ccc(OC)cc2)cc1` the inhibition was -20.6%. With `CNC(=O)c1ccsc1NC(=O)c1ccc(S(=O)(=O)N2CCc3ccccc32)cc1` the inhibition was 54.5% (active). In the case of `CCOc1ccc(N/C=C/C(=O)c2ccccc2)cc1`, the inhibition is reported as 70.8% (active). `CCC(C(=O)OC)n1cnc2scc(-c3ccc(C)cc3)c2c1=O` (stereo not drawn) gave an inhibition of 0.23%. With `O=C(Nc1cc(C(F)(F)F)ccc1Cl)c1cc2nc3c(c(C(F)(F)F)n2n1)CCCC3` the inhibition was 76.7% (active). With `COc1ccc2[nH]c3c(c2c1)CCN1C(=O)C(CC(=O)NCCCN(C)C)C[C@H](C(=O)N2CCOCC2)[C@@]31CCC1CCCC1` (stereo partly drawn) the inhibition was -4.84%. Compound `O=S(=O)(c1ccccc1)N1CN(Cc2ccc(F)cc2)c2nc3ccccc3nc21` has an inhibition of 11%. Compound `C#CCNc1ccc(C(=O)OCC)cc1` has an inhibition of -3.49%. `CC(C)C[C@H](CO)Nc1nc(N(C)c2cccc(Cl)c2)c2ncn(C(C)C)c2n1` gave an inhibition of -0.23%. `CCOc1ccc(S(=O)(=O)Nc2cccc(C(=O)NCC3(N4CCCCC4)CCCCC3)c2)cc1` gave an inhibition of -1.13%. For `Cn1nnc2cc(C(=O)NCCC3=CCCCC3)ccc21`, the inhibition was 51.2% (active). For `CC(=O)N1CCCc2cc(S(=O)(=O)N3CCCC(C(=O)N4CCN(c5cccc(Cl)c5)CC4)C3)ccc21` (stereo not drawn), the inhibition was 87.5% (active). `Cc1ccc(NC(=O)NC(=O)c2ccccc2)cc1F` gave an inhibition of -37.5%. Work on `CC1(C(=O)NNC(=S)NCC2CCCO2)CC1(Cl)Cl` (stereo not drawn) yielded an inhibition of 5.56%. For `Cc1cc(Cl)c(S(=O)(=O)Nc2ccc3c(c2)OCCO3)cc1OCC(N)=O`, the inhibition was 86.8% (active). In the case of `Cc1cc(SCC(=O)c2ccccc2)nc(SCC(=O)c2ccccc2)n1`, the inhibition is reported as 53.9% (active). Work on `COc1ccc(CCNC(=S)NC(=O)/C=C/c2ccc(C)cc2)cc1OC` yielded an inhibition of -15.4%. `CC(=O)c1ccc(N2CCN(CC(O)c3ccccc3)CC2)cc1` (stereo not drawn) gave an inhibition of 15.1%. Work on `COc1ccc(NC(=O)CCCC(=O)c2ccccc2)cc1` yielded an inhibition of -22.6%. In the case of `COC(=O)C1(C(=O)OC)C/C=C\CN(S(=O)(=O)c2ccccc2[N+](=O)[O-])CCC1`, the inhibition is reported as -4.25%. In the case of `CCOc1ccc(NC(=O)CN(C)C(=O)CSc2ccccc2)cc1OCC`, the inhibition is reported as 2.8%. `COC(=O)C(Cc1c[nH]c2ccccc12)NC(=O)CCNC(=O)c1ccco1` (stereo not drawn) showed an inhibition of -24.2%. In the case of `Cc1nc(SC(C)C)[nH]c(=O)c1Cc1ccccc1`, the inhibition is reported as 3.45%. With `CCC(=O)N1Cc2cc(C(=O)NCc3cccc(F)c3)nc(-c3cccc(C4=CCCC4)c3)c2[C@H]1CCO` the inhibition was -7.06%. Compound `Cc1ccc(NC(=O)N2CCSc3ccccc32)cc1` has an inhibition of -12.4%. With `O=C(Nc1ccc2c(c1)OCCO2)C(C1CC1)N1CCC(Cc2ccccc2)CC1` (stereo not drawn) the inhibition was -6.47%. Work on `CC(C)(C)OC(=O)C[C@@H]1C/C=C\C[C@@H](CC(=O)NCCO)C(=O)N[C@H](Cc2c[nH]c3ccccc23)COC1=O` yielded an inhibition of -8.05%. With `CCOc1ccc(-n2c(SC(C)C(=O)OC)nc3c(c2=O)SCC3)cc1` (stereo not drawn) the inhibition was 1.38%. With `COC(=O)C(C)N(C#N)c1nc(C)nc(C)n1` (stereo not drawn) the inhibition was -3.55%. In the case of `CCOc1ncccc1C(=O)Nc1ccc(S(=O)(=O)Nc2nc(C)cc(C)n2)cc1`, the inhibition is reported as -19.9%. For `NS(=O)(=O)c1ccc(NC(=O)COC(=O)c2c3c(nc4ccccc24)/C(=C\c2ccc4c(c2)OCO4)CCC3)cc1`, the inhibition was 55.8% (active). `CC(Sc1ncnc2c1cnn2-c1ccccc1)C(=O)Nc1ccc(N2CCOCC2)cc1` (stereo not drawn) showed an inhibition of -20.4%. For `O=C(Cn1c(NCCO)nc2ccccc21)c1ccc(Cl)cc1Cl`, the inhibition was 22.5%. `CC(=O)NCC(=O)N(C)C(C(=O)Nc1ccc2c(c1)OCCO2)c1ccccc1` (stereo not drawn) showed an inhibition of 7.79%. In the case of `COC(=O)[C@]12CCCCC=C1N(Cc1cccc3ccccc13)C(=O)[C@H](CC(=O)N1CCOCC1)C2`, the inhibition is reported as -1.32%. For `OC[C@@H]1CN(Cc2cccs2)C[C@H](n2cnc3c(NC4CCCC4)ncnc32)O1`, the inhibition was 3.36%. For `Cc1cc(C(=O)N2CCN(c3ccccn3)CC2)c(C)o1`, the inhibition was -12.8%. In the case of `CCC(C)NCC(=O)Nc1ccc([N+](=O)[O-])cc1C(=O)Nc1ccccc1F` (stereo not drawn), the inhibition is reported as 3.23%. Work on `O=[N+]([O-])c1c(NCCO)cc(Sc2nc3ccccc3s2)c2nonc12` yielded an inhibition of 9.76%. `O=C(CNC(=O)c1cccnc1)N/N=C/c1cc(Br)c(O)c(Br)c1` gave an inhibition of -15.2%. For `CC(C)CC(=O)N1CCN(Cc2ccccc2Br)CC1`, the inhibition was -11.1%. Work on `CCCCn1nnnc1C(c1cc2ccccc2o1)N(C)Cc1ccc(Cl)c(Cl)c1` (stereo not drawn) yielded an inhibition of -0.38%. Work on `COc1ccc(-c2[nH]ncc2/C=N/NC(=O)c2cc(Br)ccc2O)c(OC)c1` yielded an inhibition of 1.37%. For `Cc1ccc(-n2c(SCC(=O)N3CCC(C(=O)O)CC3)nc3ccccc3c2=O)cc1C`, the inhibition was 58.6% (active). For `O=C(CCl)NNc1cccc(Cl)n1`, the inhibition was -23.4%. In the case of `COC(=O)[C@@]1(Sc2ccc(C)cc2)CC(=O)N(c2cccc(SC)c2)[C@@H]1c1ccccc1`, the inhibition is reported as 69.9% (active). In the case of `Fc1ccc2[nH]c3c(N4CCSCC4)ncnc3c2c1`, the inhibition is reported as 77.1% (active). With `CCN(CCn1cccn1)C(=O)CC1C(=O)NCCN1Cc1cccc(OC)c1OC` (stereo not drawn) the inhibition was 68.3% (active). For `COc1cccc(NC(=O)c2ccc3c(SCC(=O)O)c4c(nc3c2)CCCC4)c1`, the inhibition was -6.4%. For `S=c1[nH]nc2c3c4c(sc3ncn12)CCCC4`, the inhibition was 3.72%. `CCCc1nc2c3ccccc3ccn2c1Cc1ccccc1C(F)(F)F` gave an inhibition of 8.3%. Compound `CCN(CC(=O)NC1CCS(=O)(=O)C1)c1nc(-c2cccnc2)nc2ccccc12` (stereo not drawn) has an inhibition of 0.56%.
